The text below walks through data of PubChem BioAssay (NCI).

This is part of a sample that, as a whole, favours compounds with a hit. Of some 83,000 tested, about 20% had one in any assay.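 Step 1: grow cells in 96-well plates. Step 2: add test compound at a single concentration. Step 3: incubate 48 h. Step 4: record percent growth.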 Unmarked numbers belong to inactive results. Activity calls are given as the source filed them. How the source made its calls: active means growth percent below 10; inactive means the rest.

What all share (assay): NCI-60 one-dose screen, 48 h (100 = growth as untreated, 0 = no growth, -100 = all killed)
What all share (conditions): 10 µM unless noted

Test [1] deals with SR leukemia.
Test [2] deals with RPMI-8226 leukemia.
Test [3] deals with OVCAR-8 ovarian.
Test [4] deals with OVCAR-5 ovarian.
Test [5] concerns OVCAR-4 ovarian.
The subject of test [6] is SK-OV-3 ovarian.
For test [7], the system named is IGROV1 ovarian.
Test [8] deals with OVCAR-3 ovarian.
Test [9] concerns HS 578T breast.
The test system of test [10] is NCI/ADR-RES ovarian.
In test [11] the test system is T-47D breast.
The test system of test [12] is BT-549 breast.
Test [13] concerns MDA-MB-435 melanoma.
Test [14] deals with SW-620 colon.
Test [15] relates to MCF7 breast.
In test [16] the test system is HCT-116 colon.
The subject of test [17] is HCC-2998 colon.
The subject of test [18] is KM12 colon.

On to `CCSc1ccnc(N)n1`, for which the growth in test [1] is 153%; in [2], 114%; in [3] it was 108%; in test [4], 104%; in [5] it was 111%; in [6] it was 110%. Further, the growth in test [7] was 96.7%; in test [8], 97.3%; in [9] it was 117%; in [10] it was 109%; in [11], 104%; in test [12], 117%. In addition, the growth in test [13] was 112%; in test [14] it was 106%; in test [15] it was 104%; in test [16], 106%; in test [17], 116%; in [18] it was 108%.
Consider `CNCCCNc1nc2ccccc2c2c(=O)c3cc(Cl)ccc3sc12`, for which the growth in test [1] was -39.9% (active); in test [2] it was -25.3% (active); in test [3], 24.5%; in test [4] it was 47.1%; in test [5] it was 63.6%; in [6] it was 84.4%. Further, the growth in test [7] is 33.2%; in test [8] it was 9.78% (active); in [9], 59.9%; in test [10] it was 44.3%; in test [11] it was 48.5%; in test [12], 92.4%. For the same compound, the growth in test [13] is -18.5% (active); in test [14] it was -87% (active); in test [15] it was -77.3% (active); in test [16], -92.1% (active); in [17], -89.8% (active); in test [18], -24.6% (active).
For `CNCC[C@H](Oc1cccc2ccccc12)c1cccs1`, the growth in [1] is 51.9%; in [2], 94.7%; in test [3], 82.1%; in test [4], 117%; in [5] it was 71.7%; in [6] it was 109%. In addition, the growth in [7] is 84.7%; in test [8], 86.9%; in test [9], 67.5%; in test [10] it was 83.4%; in test [11] it was 99.9%; in test [12], 94.2%. Further, the growth in test [13] was 88.5%; in test [14] it was 106%; in test [15], 78.1%; in test [16], 68.8%; in test [17] it was 79%; in [18], 109%.
For `Cc1ccc(OCCOCCOCCOCCOCCOc2ccc(C)n(O)c2=S)c(=S)n1O`, the growth in test [1] was 4.81% (active); in [2], 11.5%; in [3], 14.1%; in test [4] it was 41.7%; in test [5], 22.7%; in [6], 10.2%. In addition, the growth in [7] is 15.5%; in test [8], 29.6%; in test [9], 45.8%; in test [10], 1.54% (active); in test [11], 15.1%; in [12], 26%. In addition, the growth is 32.6% in test [13]; 27.9% in test [14]; 11.5% in test [15]; 18% in test [16]; -7.72% (active) in test [17]; 23% in [18].
As to `Cc1nc2sc(C(=O)Nc3cccc4ccccc34)c(N)c2cc1C(=O)c1ccccc1`, the growth in test [1] was 7.17% (active); in test [2], 15.6%; in test [3] it was 23.7%; in test [4] it was 32.3%; in test [5], 51.8%; in test [6] it was 39.7%. The growth is 24.8% in test [7]; -26.4% (active) in test [8]; 11.9% in test [9]; 12.9% in test [10]; 53.7% in test [11]; 15.2% in [12]. The growth was -53% (active) in test [13]; 21.9% in test [14]; 17.9% in [15]; 11.3% in test [16]; 10.3% in [17]; 19.1% in test [18].
Take `c1cc(OCCN2CCCCCC2)ccc1CNc1ccc2nc(CCC3CCCCC3)[nH]c2c1`: the growth in [1] is 26.1%; in test [2], 4.27% (active); in test [3] it was 65.6%; in test [4], 79.5%; in [5] it was 51.4%; in test [6], 82.3%. The growth in test [7] is 43.2%; in [8], 77.3%; in test [9] it was 65.2%; in test [10], 66.9%; in test [11], 31.6%; in [12] it was 76.5%. Further, the growth in test [13] was 40.6%; in test [14] it was 28.8%; in [15], 5.67% (active); in test [16], 22.9%; in [17], -4.87% (active); in [18], 65.6%.
As to `Cc1ccc2c(/C=C/C(=O)c3cc(CN4CCOCC4)c(O)c4nc(C)ccc34)cc(CN3CCOCC3)c(O)c2n1`, the growth in test [1] is 6.56% (active); in test [2], 2.37% (active); in test [3] it was 11.1%; in test [4] it was 0.618% (active); in test [5] it was -74.3% (active); in test [6], -1.75% (active). Also, the growth was 2.95% (active) in test [7]; -13.2% (active) in [8]; 29.6% in [9]; 8.34% (active) in [10]; 9.26% (active) in test [11]; 12.8% in test [12]. Further, the growth is -62.6% (active) in [13]; 1.06% (active) in test [14]; 4.69% (active) in [15]; -22.9% (active) in test [16]; 22.7% in test [17]; -59.3% (active) in test [18].
As to `COc1ccc(-c2nc3ccc(C)cc3c3c2c(=O)n(C)c(=O)n3C)cc1OC`, the growth in test [1] was 99.4%; in test [2] it was 101%; in [3], 107%; in test [4] it was 97%; in test [5] it was 122%; in test [6], 109%. In addition, the growth in [7] is 108%; in [8], 111%; in test [9], 74.3%; in test [10], 92.5%; in test [11], 106%; in test [12] it was 120%. Further, the growth is 90% in test [13]; 103% in test [14]; 97.7% in test [15]; 105% in test [16]; 98.2% in test [17]; 116% in [18].
